Here are results for 5 compounds from PubChem BioAssay.

One may read the viability as a read-out of living cells in per cent, often relative to untreated cells. Usually inhibition stands for the drop in the measured response relative to a control, in per cent.

Assay [1] can be described thus: reducers of endogenous Her2 protein level, primary screen, SKBR3 breast tumor cells, AlphaScreen, ATP viability (AID 461;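 active means Her2 level under about 52% in both replicate screens, with viability over 70% of control, limit read from the data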;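 on Her2 level: lower value means less Her2 protein in the cells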;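 on viability: percent of carrier control wells set as 100% viability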). As to conditions: 18-24 h, measured here: SKBR3 viability, ATP luminescence, at 10 µM. In general terms: In Alpha technology, singlet oxygen from a donor bead excites a nearby acceptor bead.
Assay [2] concerns the target Receptor tyrosine-protein kinase erbB-2 (Homo sapiens) (UniProt P04626). The description is as above. As to conditions: 18-24 h, at 10 µM, stronger effect = lower value.
Assay [3] is described as follows: SK-BR-3 cell growth inhibitors, pilot screen, 24 h, human (AID 572;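 active means viability at or below 10% of carrier control in both of two separate runs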;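 further: compound exposure lasted between 18 and 24 h rather than exactly 24 h; 100% = carrier-treated control wells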). As to conditions: SK-BR-3 viability, CellTiter-Glo luminescence, at 10 µM, stronger effect = lower value.
Assay [4] is described as follows: HUVEC growth inhibition – cell-based, human, primary screen (AID 575;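 active means viability at or below 30% in both replicate assays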;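 further: 100% = median of untreated cell wells with 0.1% DMSO on each plate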). As to conditions: HUVEC proliferation, CellTiter-Glo luminescence, 72 h; at 10 µM; stronger effect = lower value.
The nature of assay [5]: growth inhibitors of H69AR lung tumor, primary screen, human, duplicate replicates (AID 580;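 active means viability at or under a set limit in both replicates, limit being median viability minus 3 SD, cut at about 48% in these data, passing the limit was not always enough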;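 further: 100% = mean luminescence of untreated wells and 0% = no signal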). As to conditions: H69AR lung tumor cells viability, ATP luminescence, 72 h; at 10 µM; stronger effect = lower value.
Assay [6] can be described thus: reversal of MRP1-mediated doxorubicin resistance, pilot screen, H69AR cells, doxorubicin co-treatment (AID 601;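 active means viability loss from added drug above about 55%, and viability with drug at most 40%, in both replicates, limit read from the data, passing the limit was not always enough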). As to conditions: CellTiter-Glo, 72 h, at 10 µM; for differential viability (reversal): stronger effect = higher value. A general note: Cellular ATP, detected with luciferase, serves as a proxy for viable cell number.
A short description of assay [7]: 384-well plate pilot, post-Golgi transport modulator project, inhibition of yeast transport mutant growth (AID 636; in the data active means inhibition above about 31%). As to conditions: absorbance 615 nm, about 18 h, stronger effect = higher value.
The nature of assay [8]: growth suppression of yeast trafficking mutant, preliminary HTS, modulators of trafficking downstream of Golgi apparatus project, 1536-format plate, OD 615 nm (AID 637; in the data active means inhibition above about 30%). As to conditions: yeast transport mutant growth, absorbance 615 nm, 18 h; stronger effect = higher value.
Assay [9] in a line: OD615 S. cerevisiae growth inhibition, permissive medium, pilot counter-assay, permissive growth control for S. cerevisiae lifespan shortening project (AID 705). As to conditions: OD615, 24 h, at 10 µM, stronger effect = higher value.
The nature of assay [10]: Restrictive medium S. cerevisiae growth inhibition, OD615, pilot screen of yeast lifespan reduction project, restrictive growth control (AID 706;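 active means growth inhibition above a set limit, 3 SD over mean compound inhibition, in both replicates, cut at about 43% in these data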;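 further: modified DeaD lifespan yeast strain shifted to restrictive glucose medium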). To be noted: OD615, 48 h, at 10 µM, stronger effect = higher value.
The nature of assay [11]: viability gain of MRP-1-high H69AR cells under doxorubicin, pilot screen, MRP-1 activator project, CellTiter-Glo, duplicate (AID 807;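 active means viability increase at or above a cutoff of the median across tested compounds plus 3 SD, cut at about 8.5% in these data, passing the limit was not always enough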;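 further: compound pretreatment 18-22 h then 72 h combined with doxorubicin; 0% = doxorubicin alone and 100% = vehicle without doxorubicin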). To be noted: H69AR viability with doxorubicin, CellTiter-Glo luminescence; at 10 µM; stronger effect = higher value.
Assay [12] can be described thus: growth suppression of beta-catenin knockout HCT116, pilot screen, human colon tumor cells (AID 823;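 active means cell viability at or below a set limit in both duplicate runs, the limit being the all-compound median minus 4 SD, cut at about 23% in these data, passing the limit was not always enough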;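 further: 0% = wells killed by 20 µM Hyamine and 100% = untreated DMSO cell wells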). As to conditions: CellTiter-Glo, 60 h, at 10 µM, stronger effect = lower value.
A short description of assay [13]: growth suppression of PTEN-deleted HCT116, pilot screen, cell-based, HCT116 clonal line, CellTiter-Glo (AID 824;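 active means viability at or below 27.92% in each of two runs, the all-compound median minus 4 SD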;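 further: 0% = 20 µM Hyamine control and 100% = vehicle cell control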). As to conditions: 60 h, at 10 µM, stronger effect = lower value.
The nature of assay [14]: inhibitors of the yeast RAM network, pilot screen, dse1pr::URA3 reporter, 5-FOA selection (AID 869;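 active means inhibition over a set limit, the all-compound mean plus 3 SD, in both replicate runs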;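 further: 0% = DMSO wells with no growth and 100% = 10 µM 1-NA-PP1 with full growth; RAM network block rescues cells from 5-FOA so hits raise OD615 growth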). To be noted: S. cerevisiae dse1pr::URA3 5-FOA growth, OD615, 2 d; at 10 µM; stronger effect = higher value; strain carries analog-sensitive mutant Cbk1 kinase.
Assay [15] in a line: RAM signaling pathway blockade in yeast – S. cerevisiae, Pdr1DBD-CYC8 efflux-inhibited sensitized strain, primary screen (AID 1298;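 active means RAM network inhibition above 8.4% in each of two replicates, 3 SD over the compound average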;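 further: 0% = DMSO untreated cells without growth and 100% = 10 µM 1-NA-PP1 full growth; higher means more yeast growth rescued from 5-FOA killing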). To be noted: S. cerevisiae cbk1-as DSE1-URA3 strain, 5-FOA growth OD615, 2 d; at 50 µM; stronger effect = higher value.
Setting [16] is: H69AR cells + 2 uM doxorubicin, measured here: viability with 2 uM doxorubicin, stronger effect = lower value.
[17] abbreviates: H69AR cells, compound alone cytotoxicity.

SMILES strings stand for the structures. Results filed as inconclusive are left out. Active and inactive are the calls of the source.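 How the source made its calls, unless noted: active means growth inhibition above 25% in both replicates, a cutoff set 3 SD above the mean; inconclusive means above 25% in only one replicate; inactive means the rest.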

Chain of Receptor tyrosine-protein kinase erbB-2 (Homo sapiens) (P04626 whole entry, looked up): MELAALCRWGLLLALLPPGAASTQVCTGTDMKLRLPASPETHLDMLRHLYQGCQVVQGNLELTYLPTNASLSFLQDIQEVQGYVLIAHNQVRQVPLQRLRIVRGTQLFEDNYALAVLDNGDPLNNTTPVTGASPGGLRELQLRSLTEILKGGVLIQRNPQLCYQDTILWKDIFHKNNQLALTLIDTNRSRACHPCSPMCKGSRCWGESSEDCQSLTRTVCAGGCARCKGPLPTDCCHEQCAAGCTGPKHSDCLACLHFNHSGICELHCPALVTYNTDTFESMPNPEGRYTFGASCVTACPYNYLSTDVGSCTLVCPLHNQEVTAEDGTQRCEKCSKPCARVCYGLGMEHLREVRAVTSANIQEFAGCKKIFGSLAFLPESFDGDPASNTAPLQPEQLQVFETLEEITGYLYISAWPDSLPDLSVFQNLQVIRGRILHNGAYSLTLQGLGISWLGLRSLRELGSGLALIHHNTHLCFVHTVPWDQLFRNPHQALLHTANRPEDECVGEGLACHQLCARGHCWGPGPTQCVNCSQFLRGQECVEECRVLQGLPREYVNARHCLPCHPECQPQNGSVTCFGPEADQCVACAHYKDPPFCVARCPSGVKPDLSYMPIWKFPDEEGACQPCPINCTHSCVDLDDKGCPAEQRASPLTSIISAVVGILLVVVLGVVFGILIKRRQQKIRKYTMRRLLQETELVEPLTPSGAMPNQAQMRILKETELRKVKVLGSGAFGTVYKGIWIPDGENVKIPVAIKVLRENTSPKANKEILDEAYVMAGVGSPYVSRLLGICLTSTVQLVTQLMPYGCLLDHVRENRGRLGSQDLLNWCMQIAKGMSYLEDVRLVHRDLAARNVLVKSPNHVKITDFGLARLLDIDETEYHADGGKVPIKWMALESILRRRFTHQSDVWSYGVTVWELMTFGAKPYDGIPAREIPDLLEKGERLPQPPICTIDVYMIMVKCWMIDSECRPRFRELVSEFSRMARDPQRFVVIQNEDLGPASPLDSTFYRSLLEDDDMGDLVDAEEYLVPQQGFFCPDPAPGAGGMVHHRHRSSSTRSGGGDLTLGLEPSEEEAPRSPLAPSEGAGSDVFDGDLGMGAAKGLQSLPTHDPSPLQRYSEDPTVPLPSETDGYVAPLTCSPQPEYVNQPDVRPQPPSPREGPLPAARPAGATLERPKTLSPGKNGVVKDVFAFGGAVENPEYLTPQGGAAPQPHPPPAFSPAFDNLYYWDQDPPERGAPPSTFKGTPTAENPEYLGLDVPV

For the compound `CCN1C(=C2C(=O)c3ccccc3C2=O)C=Cc2ccccc21`, the viability was 96.5% in [1]; 96.5% (inactive) in [3]; 92.6% (inactive) in assay [4]; 93.4% (inactive) in [5]; 93.9% in assay [6] (setting [16]); 93.4% in assay [6] (setting [17]). Further, the viability in assay [12] was 105% (inactive); in [13] it was 95.1% (inactive). For the same compound, the Her2 level in [2] was 97% (inactive). Moreover, the differential viability (reversal) in assay [6] (H69AR cells + 2 uM doxorubicin) is -0.49% (inactive). Moreover, the inhibition in assay [7] is 0.64% (inactive); in [8], -8% (inactive); in assay [14], 1.86% (inactive). Further, the growth inhibition in assay [9] was -23.3% (inactive); in assay [10], -27.6% (inactive). Besides, in assay [11], the viability increase is -1.18% (inactive). For the same compound, the RAM network inhibition in [15] is -0.72% (inactive).

For `CN(CC(=O)N1CCCCC1)S(=O)(=O)c1cccc2cccnc12`, the viability is 99% in [1]; 99% (inactive) in assay [3]; 91.5% (inactive) in assay [4]; 97.5% (inactive) in [5]; 95.8% in [6] (setting [16]); 97.5% in assay [6] (setting [17]). The viability in assay [12] is 94.6% (inactive); in assay [13] it was 94.7% (inactive). The Her2 level in assay [2] is 104% (inactive). The differential viability (reversal) in [6] (H69AR cells + 2 uM doxorubicin) is 1.62% (inactive). Besides, the inhibition was -0.4% (inactive) in assay [7], -1.8% (inactive) in [8] and 0.26% (inactive) in assay [14]. In addition, the growth inhibition is -4.94% (inactive) in assay [9] and 9.9% (inactive) in assay [10]. Also, the viability increase in assay [11] is -2.03% (inactive). The RAM network inhibition in assay [15] is 1.14% (inactive).

`O=c1c2ccccc2nc(SCc2nc(-c3ccccc3)no2)n1-c1ccc(F)cc1`: the viability in [1] is 90.5%; in assay [3] it was 90.5% (inactive); in assay [4], 79.7% (inactive); in assay [5] it was 89.7% (inactive); in [6] (setting [16]) it was 95.5%; in [6] (setting [17]), 89.7%. Moreover, the figures for the viability in assay [12] and in assay [13] were 72.2% (inactive) and 68.6% (inactive), respectively. For the same compound, the Her2 level in assay [2] was 98% (inactive). The differential viability (reversal) in [6] (H69AR cells + 2 uM doxorubicin) is -5.78% (inactive). Further, the inhibition was -5.73% (inactive) in assay [7], 2.17% (inactive) in [8] and 1.77% (inactive) in assay [14]. Moreover, the growth inhibition in assay [9] is 2.33% (inactive); in assay [10], -3.72% (inactive). Also, the viability increase in assay [11] was -1.52% (inactive). For the same compound, the RAM network inhibition in assay [15] is 8.86% (inactive).

On to `N#C/C(C(=O)N1CCOCC1)=C1/SC=C(c2ccccc2)N1c1ccccc1`, for which the viability was 102% in assay [1]; 102% (inactive) in assay [3]; 107% (inactive) in [4]; 96.1% (inactive) in assay [5]; 91.3% in assay [6] (setting [16]); 96.1% in assay [6] (setting [17]). In addition, the viability in assay [12] was 96.6% (inactive); in assay [13], 95% (inactive). Also, the Her2 level in assay [2] is 92% (inactive). For the same compound, the differential viability (reversal) in assay [6] (H69AR cells + 2 uM doxorubicin) was 4.83% (inactive). In addition, the results for the inhibition in assay [7], in assay [8] and in assay [14] were -7.57% (inactive), 1.67% (inactive) and 2.57% (inactive), respectively. In addition, the growth inhibition in assay [9] is -1.56% (inactive); in assay [10] it was -17.9% (inactive). For the same compound, the viability increase in assay [11] was -1.27% (inactive). In addition, the RAM network inhibition in [15] is 1.55% (inactive).

For the compound `COc1ccc(/C=N/O)cc1COc1ccc(NC(C)=O)cc1`, the viability was 115% in assay [1]; 115% (inactive) in [3]; 102% (inactive) in assay [4]; 103% (inactive) in assay [5]; 90.2% in assay [6] (setting [16]); 103% in assay [6] (setting [17]). Besides, the viability was 90.9% (inactive) in assay [12] and 93.4% (inactive) in [13]. Besides, in assay [2], the Her2 level is 98% (inactive). In addition, the differential viability (reversal) in [6] (H69AR cells + 2 uM doxorubicin) is 13.2% (inactive). The inhibition is -4.32% (inactive) in [7], 1.9% (inactive) in assay [8] and 0.83% (inactive) in assay [14]. Also, the growth inhibition in [9] was -5.25% (inactive); in assay [10] it was -2.58% (inactive). In [11], the viability increase is -0.85% (inactive). Also, the RAM network inhibition in assay [15] is 0.92% (inactive).
